Only some compounds are listed: those with a hit (about 6.9% of all), similar ones and a draw of the others.
Giardia kill = kills Giardia lamblia. Giardia lamblia trophozoite viability. activity change, % at 7.66 µM, hits read low. 340,000 compounds, 0.15% hits. AID 540267; in the data active = activity change below about -80%; inconclusive = between about -30% and that limit;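 note: parasites exposed to compound for two days anaerobically before the ATP read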
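Anaerobic 48 hrs incubation at 37 deg C of 100 trophozoites/well with test compounds; ATPLite 1-Step luminescence, 15-30 min RT, reports cellular ATP as viability.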
ASM inhibitor = blocks human secretory acid sphingomyelinase | placental ASM, HMU-PC fluorogenic substrate, 60 min | Potency, µM (titrated, usually from 57.5 µM), hits mostly inhibitors | 340,000 compounds, 0.006% hits | AID 504937
Target sequence (P17405 47-631 limits assumed): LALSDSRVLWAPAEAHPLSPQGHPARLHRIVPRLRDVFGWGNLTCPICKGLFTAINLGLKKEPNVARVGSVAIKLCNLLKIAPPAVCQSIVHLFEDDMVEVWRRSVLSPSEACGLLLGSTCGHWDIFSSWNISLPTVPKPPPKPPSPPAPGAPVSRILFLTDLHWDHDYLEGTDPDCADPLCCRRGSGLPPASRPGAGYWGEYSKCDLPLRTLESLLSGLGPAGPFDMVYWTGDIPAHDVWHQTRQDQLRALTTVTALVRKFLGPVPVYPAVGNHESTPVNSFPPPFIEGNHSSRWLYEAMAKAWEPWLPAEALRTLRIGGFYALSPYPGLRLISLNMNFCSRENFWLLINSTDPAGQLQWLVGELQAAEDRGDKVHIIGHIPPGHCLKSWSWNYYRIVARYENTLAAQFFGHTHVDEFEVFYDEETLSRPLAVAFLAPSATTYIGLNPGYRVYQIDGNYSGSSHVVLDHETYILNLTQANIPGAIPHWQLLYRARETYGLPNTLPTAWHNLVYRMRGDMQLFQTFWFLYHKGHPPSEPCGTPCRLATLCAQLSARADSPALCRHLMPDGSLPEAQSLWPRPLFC
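Fluorogenic HMU-PC substrate (9 uM final) is turned over by placental ASM in 60 min at 37 C after a 10 min compound preincubation. Reaction ended by alkaline stop (pH 10), with fluorescence read at 386/447 nm.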
KB-3-1 tox = kills parental KB-3-1 adenocarcinoma cells; KB-3-1 viability, CellTiter-Glo ATP luminescence, 72 h; Potency, µM (doses to about 46.1 µM), most hits filed as cytotoxic; 400,000 compounds, 1.4% hits; AID 1347075; note: nearly all actives have a fitted effect of over 60% in size
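Parental KB-3-1 adenocarcinoma cells in phenol-red-free DMEM with 10% FBS were pin-treated with compounds at several concentrations, incubated 72 h at 37 °C, and viability read by CellTiter-Glo luminescence; concentration-effect curves were fitted after normalization.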
KB-V1 cytotox = kills drug-selected multidrug resistant KB-V1 cells. KB-V1 MDR cells viability, CellTiter-Glo, 72 h. Potency, µM (top dose mostly 46.1 µM), most hits filed as cytotoxic. 400,000 compounds, 3.4% hits. AID 1347076; note: nearly all actives have a fitted effect of over 60% in size
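Drug-selected KB-V1 cells, grown in DMEM lacking phenol red with 10% FBS, receive compound titrations; after three days at 37 degrees C, surviving cell ATP is quantified by CellTiter-Glo luminescence and responses normalized and curve-fitted.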
SW480 rereplic = DNA re-replication induction in SW480 cells; SW480 DNA re-replication, Hoechst DNA content imaging, 48 h; Potency, µM (series often up to 46.1 µM), most hits filed as activators; 340,000 compounds, 1.8% hits; note: nearly all actives have a fitted effect of over 55% in size
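Quantitative HTS format with DMSO vehicle controls; 48 hr drug incubation at 37 C, then 40 min Hoechst staining and scanning imager measurement at 405 nm excitation.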
MCF10A rereplic = induces DNA re-replication in MCF 10a normal breast cells | MCF 10A DNA re-replication, Hoechst nuclear intensity, 48 h | Potency, µM (series often up to 46.1 µM), most hits filed as activators | 350,000 compounds, 2.9% hits | AID 624296; note: nearly all actives have a fitted effect of over 50% in size
A number is an active result; n = inactive; u = inconclusive; x = no result given. Unless noted, calls come from the whole dose curve; as a rule, active = well fitted curve in the direction sought with a large enough effect; inconclusive = small, poorly fitted or top-dose-only effect, or another doubt; inactive = no such curve, though single readings can be large; an effect the other way counts as inactive or inconclusive.

SMILES	Giardia kill	ASM inhibitor	KB-3-1 tox	KB-V1 cytotox	SW480 rereplic	MCF10A rereplic
CC(C)c1ccc(/C=C/C(=O)Nc2nc3ccc([N+](=O)[O-])cc3s2)cc1	n	n	n	n	n	n
CCOC(=O)[C@]12CCCC=C1N(Cc1cccc3ccccc13)C(=O)[C@H](CC(=O)NCc1cccc3ccccc13)C2	x	x	n	u	x	x
O=C(NCCc1ccccc1)c1cc(-c2ccccc2)nc2n[nH]c(-c3ccccc3)c12	x	x	n	n	x	x
O=C(O)c1ccc(N(Cc2ccccc2)S(=O)(=O)c2ccccc2)cc1	n	n	n	n	n	n
CN(C)CCCOC(=O)N1c2ccccc2C=Cc2ccccc21	n	n	25.9µM	n	n	n
O=[N+]([O-])c1ccc(CN2CCN(c3ccc(Cl)cc3)CC2)o1	-94	n	n	n	n	n
CC12CCC(O)CC1=CCC1C2CCC2(C)C1CCC21CCC(=O)O1 (centres undefined)	n	n	u	21µM	n	u
CCOC(=O)c1ccc(NC(=O)C2=C(C)C(=O)OC23CCN(C(C)=O)CC3)cc1	x	x	n	n	x	x
Cc1cnc([N+](=O)[O-])n1CCOC(=O)NC(=O)c1ccc(F)cc1	u	n	n	n	n	n
CCOc1ccc(-c2cc(C(=O)NCCCn3ccnc3)c3ccccc3n2)cc1	n	n	n	n	n	0.581µM
OC(COC1CCCCC1)CN1CCN(c2ccccc2)CC1 (centres undefined)	n	n	n	u	n	n
CN1CCCC(CN2c3ccccc3Sc3ccccc32)C1 (centres undefined)	n	n	n	u	u	n
Cc1ccc(C)c(Sc2ccc(NC(=O)CCN3C(=O)NC4(CCCC4)C3=O)cc2)c1	n	n	n	n	n	23.1µM
O=[N+]([O-])c1ccc(O)c(-c2ccnc3cc(-c4ccccc4)nn23)c1	x	x	u	n	x	x
CC(C)N1CCC(N2CCN(C3CCCC3)CC2CCO)CC1 (centres undefined)	n	n	n	n	n	n
S=C(NCCCc1cnc[nH]1)NCCCN(Cc1ccc(Cl)cc1)c1ccc(Br)cc1	n	x	n	n	x	x
COc1ccc(/C(C)=N/OCC(=O)Nc2nc3ccccc3s2)cc1OC	n	n	u	15µM	n	u
CCOC(=O)C1CCCN(Cc2cc(Br)c(OC)cc2OC)C1 (centres undefined)	n	n	n	10µM	n	n
COC(=O)C(C)n1cnc2c(nnn2-c2cccc(OC)c2)c1=O (centres undefined)	n	n	n	n	u	n
Cc1ccc(C(=O)NC(=S)NNC(=O)c2ccccc2O)cc1	n	n	n	n	n	u
COc1ccc(C(=O)NN/C=C/C(=O)c2ccc(Br)cc2)cc1	x	x	n	n	x	x
COn1c2c(c3c4nonc4ccc31)CCCC2	n	n	n	18.4µM	n	n
Cc1nc2ccn(Cc3cccnc3)c(=O)c2cc1C(=O)NCc1ccccc1	x	x	u	n	x	x
Cc1ccccc1OCCOC(=O)c1c(-c2ccccc2)noc1C	n	n	9.2µM	u	9.2µM	u
COc1ccc(-c2ccnc(-c3ccc(O)cc3)n2)cc1	n	n	5.8µM	7.3µM	8.2µM	2.1µM
SMILES	Giardia kill	ASM inhibitor	KB-3-1 tox	KB-V1 cytotox	SW480 rereplic	MCF10A rereplic
CCC1CC=CC2C1C(=O)N(Cc1ccccc1)C2c1ccc(OC)c(Cl)c1 (centres undefined)	n	x	x	x	x	x
Oc1cccc(-c2nc3ncccn3c2Nc2cccc(C(F)(F)F)c2)c1	x	x	n	n	x	x
CCOC(=O)[C@]12CCC=C1N(Cc1ccco1)C(=O)[C@H](CC(=O)NCCCCc1ccccc1)C2	x	x	n	n	x	x
CCn1c(=O)c(C(=O)NNC(=O)c2ccccc2F)c(O)c2ccccc21	n	n	14.6µM	10.3µM	u	u
CCCN1CNc2c(c(=O)[nH]c(=S)n2CCc2cccs2)C1	n	x	x	x	x	x
Cc1cccc(NC(=O)c2sc3nc4c(c(-c5cccs5)c3c2N)CN(C)CC4)c1	n	n	n	n	u	16µM
O=[N+]([O-])c1ccc(S(=O)Cc2ccccc2)c([N+](=O)[O-])c1 (centres undefined)	n	n	u	u	23.1µM	4.11µM
O=C(/C=C/c1cn(-c2ccccc2)nc1-c1cccnc1)c1ccco1	n	n	u	21µM	u	u
CCCn1nc(C(=O)NC2CCCc3ccccc32)c2ccccc2c1=O (centres undefined)	n	n	n	23µM	n	n
CCc1ccccc1NC(=O)Cn1nnc(C(=O)OC)c1C(=O)OC	x	x	n	n	x	x
O=S(Cc1ccc(Br)cc1)Cc1nnc(SCc2ccc(Cl)cc2)n1-c1ccccc1 (centres undefined)	n	n	u	2.3µM	n	u
Cc1cc(C(=O)c2ccccc2)c(NC(=O)CCl)s1	n	n	u	n	u	u
COc1ccc(CNC(=O)c2cc3ccccc3o2)cc1OC	n	n	n	8.2µM	n	n
COc1cccc(NC(=O)N2CCN(c3nc(-c4cccc(OC)c4)cs3)CC2)c1	n	n	u	16.4µM	u	n
c1ccc(-c2nn3c(Cn4nnc5ccccc54)nnc3s2)nc1	n	n	n	18µM	n	n
O=C(CCN1C(=O)/C(=C/c2ccccc2Cl)SC1=S)NC1C=CS(=O)(=O)C1 (centres undefined)	n	n	n	n	u	15µM
CCCn1nc(C(=O)Nc2ccc3c(c2)OCCO3)c2ccccc2c1=O	n	n	n	16µM	n	n
CCN1CCN(C(=O)c2ccc3c(c2)c(C)c(C)n3Cc2ccccc2)CC1	n	n	n	n	n	u
Cc1c(-c2ccccc2)sc2nc[nH]c(=S)c12	n	n	u	12µM	n	n
CCOC(=O)Cn1c2ccc(OC)cc2c2nc3ccccc3nc21	n	n	n	n	n	n
CC(C)CNC(=O)c1cccc(NC(=O)c2ccc(Cl)c([N+](=O)[O-])c2)c1	n	n	n	20.6µM	n	u
COc1cccc(-n2nnnc2SCC(=O)NCCc2ccccc2)c1	n	n	n	n	n	n
CC(=O)Nc1ccc(OCC(O)Cn2c3ccccc3c3ccccc32)c(C)c1 (centres undefined)	n	u	n	u	n	n
Nc1[nH]c(=O)[nH]c(=O)c1N=Cc1ccccc1	n	n	n	u	n	n
Cc1ccc(-c2csc(NC(=O)Cn3cnc4c3c(=O)n(C)c(=O)n4C)n2)cc1C	n	n	n	n	n	20.6µM
Cc1cc(C)cc(NS(=O)(=O)c2ccc3c(c2)OCC(C(=O)N2CCCC2)O3)c1 (centres undefined)	x	x	n	u	x	x

Bioassay records as filed in PubChem BioAssay.
